Test results taken from PubChem BioAssay (NCATS).
Where “and” joins values, the source holds several entries; their conditions need not be identical. Equal values may be shown once. Records with an inconclusive call do not appear. Calls of active or inactive are those of the source. Unless noted, calls come from the whole dose curve; as a rule, active = well fitted curve in the direction sought with a large enough effect; inconclusive = small, poorly fitted or top-dose-only effect, or another doubt; inactive = no such curve, though single readings can be large; an effect the other way counts as inactive or inconclusive.

Legend:
[1] = Cellular Toxicity (caspase-3) HepG2 (AID 654);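 note: cells exposed to compound for 16 hours before reading; 0% = DMSO alone and 100% = caspase signal from 100 µM tamoxifen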
How it was run: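 Concentration-response AC50 values reflect caspase-3/7 induction in HepG2 cells after 16 hours of compound exposure, quantified by luminescence from liberated aminoluciferin and referenced to 100 uM tamoxifen as full stimulation.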

[2] = Cellular Toxicity (caspase-3) HUV-EC-C (AID 656)
How it was run: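 Luminescent caspase-3/7 activation (aminoluciferin substrate cleavage) in HUV-EC-C cells after 16 hr compound exposure, 37°C. Signal normalized to DMSO basal and 100 uM tamoxifen as 100%; AC50 from concentration-response fitted with the Hill equation.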

[3] = Cellular Toxicity (caspase-3) SHSY5Y (AID 657)
How it was run: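 Luminescent caspase-3/7 readout (aminoluciferin release) in SH-SY5Y cells after 16 h compound exposure in complete medium. Activity scaled between DMSO basal and 10 uM staurosporine as 100%; concentration-response fitted to Hill equation for AC50.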

[4] = Cellular Toxicity (caspase-3) BJ (AID 658); conditions: Potency: caspase-3 activation;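 note: 0% = DMSO basal and 100% = 10 µM staurosporine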
How it was run: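 qHTS, BJ fibroblasts, 1000 cells/well; 5 hr preincubation, 16 hr compound, 37 °C; Caspase-Glo 3/7 reagent, 1 hr RT; luminescence. DMSO = 0%, 10 uM staurosporine = 100%. Hill-equation AC50.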

[5] = Cellular Toxicity (caspase-3) MRC-5 (AID 659);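 note: 0% = DMSO basal and 100% = 10 µM staurosporine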
How it was run: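 MRC-5 fibroblasts, 1500/well; 16 h cpd, 37 °C; Caspase-Glo 3/7, 1 h RT; lumi read. Norm: DMSO = 0%, 10 uM staurosporine = 100%. Hill-fit AC50 from qHTS conc-response.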

[6] = Cellular Toxicity (caspase-3) Mesangial (AID 660);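 note: combined caspase 3 and 7 activity read by Caspase-Glo luminescence; cells exposed to compound for 16 h before the caspase read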
How it was run: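 AC50 values come from Hill-equation fits of caspase 3/7 activation, measured as Caspase-Glo luminescence in human glomerular mesangial cells exposed to compound for 16 h at 37 °C; 100% set by 100 uM tamoxifen.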

[7] = Cellular Toxicity (caspase-3) Hek293 (AID 664); conditions: HEK293 caspase-3 activation, DMSO = 0%, 100 µM tamoxifen = 100%; at 92.2 µM (top of the series);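 note: cells exposed to compound for 16 h at 37 °C before readout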
How it was run: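 Apoptosis readout: Caspase-Glo 3/7 signal in human HEK293 cells following 16-hour compound incubation. Responses scaled between DMSO baseline and 100 uM tamoxifen.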

[8] = Cellular Toxicity (caspase-3) N2a (AID 665);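 note: compound exposure lasted 16 h at 37 °C before readout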
How it was run: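 Concentration-response qHTS: compound-induced caspase-3/7 luminescence in N2a cells (16 h, 37 °C), relative to DMSO and 10 uM staurosporine controls; AC50 obtained using the standard Hill equation.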

[9] = Cellular Toxicity (caspase-3) Renal Proximal Tubule (AID 667); conditions: Potency: caspase-3 activation;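 note: cells exposed to compound for 16 hours at 37 °C before detection; 0% = DMSO basal and 100% = 10 µM staurosporine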
How it was run: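 Luminescent caspase 3/7 signal from peptide-aminoluciferin cleavage measures apoptosis in freshly isolated rat kidney proximal tubule cells after 16 h compound exposure. Concentration-response data are normalized to DMSO and 10 uM staurosporine, and AC50 values come from Hill equation fits.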

[10] = target: Peroxisome proliferator-activated receptor alpha (Homo sapiens) (UniProt Q07869); assay: qHTS assay for small molecule agonists of the peroxisome proliferator-activated receptor alpha (PPARalpha) signaling pathway (AID 651778); conditions: PathHunter PPARalpha complementation, chemiluminescence, 6 h; max response: active compounds read high; note: % of control where 0% means no effect
How it was run: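 Enzyme-fragment complementation assay in which ligand-bound PPARalpha translocates and forms an active enzyme that generates chemiluminescence. Cells were plated overnight, exposed to compound for 6 hr at 37 C, and then given detection reagent for 60 min at room temperature.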

[11] = qHTS assay for small molecule agonists of the antioxidant response element (ARE) signaling pathway measured by Nrf2-dependant transcriptional activity - cell viability counter screen (AID 720653; active = well fitted curve in the direction sought with a large enough effect in the repeat runs; an effect the other way counts as inactive or inconclusive; note: % is set by controls: 0 for no effect and ±100 for the full control effect); conditions: ARE-bla HepG2 viability, CellTiter-Glo ATP luminescence, 16 h; max response: active compounds read low
How it was run: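 ARE-bla HepG2 cells treated with compounds for 16 h at 37C; this counter screen measures viability as intracellular ATP by CellTiter-Glo luminescence after 30 min at room temperature.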

[12] = qHTS assay for cell viability of the p53RE-bla HCT-116 cell line (AID 743292); note: % is set by controls: 0 for no effect and ±100 for the full control effect; nearly all actives have a fitted effect of over 55% in size
How it was run: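 CellSensor p53RE-bla HCT-116 cells (4,000/well) pre-incubated 5 h at 37 C, then exposed to compounds in DMSO for 16 h at 37 C. Viability read as ATP content by CellTiter-Glo luminescence after 30 min at room temperature.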

[13] = target: Mitogen-activated protein kinase 10 (Mus musculus) (UniProt Q61831); assay: JNK3 AlphaScreen Assay (AID 530; active = well fitted curve in either direction with a large enough effect, not every such curve was filed as active;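 note: kinase came from lysate of stimulated human HepG2 cells; signal reports phosphorylation of biotinylated GST-cJun 1-79 at Ser73 with 10 µM ATP; % is set by controls: 0 for no effect and ±100 for the full control effect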)
How it was run: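 HepG2 lysate (IL-1b/TNFa pre-activated) + biotin-GST-cJun 1-79 + anti-pSer73 cJun; cpd titration, 15 min RT; ATP 10 uM start; Tris pH 7.6, MgCl2, DTT, vanadate; beads in EDTA buffer; AlphaScreen.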

[14] = Stat Signaling Pathway (AID 446; active = well fitted curve in either direction with a large enough effect, not every such curve was filed as active;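 note: ME-180 cervical cancer cells given 40 pM IL-6 alongside compound; SIE-controlled beta-lactamase reporter measured as 460/530 nm FRET emission ratio; % is set by controls: 0 for no effect and ±100 for the full control effect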); conditions: ME-180 (cervical carcinoma) SIE beta-lactamase reporter, IL-6 stimulated, 5 h; at 7.69 µM (top of the series) unless noted
How it was run: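 Normalization used AC90 stimulation (300 pM IL-6) and AC90 inhibition (125 nM pan-JAK inhibitor at 40 pM IL-6). The underlying signal is SIE-driven beta-lactamase in ME-180 cells after 5 h IL-6 exposure with compound.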

[15] = target: Glucocorticoid receptor (Homo sapiens) (UniProt P04150); assay: GR-GFP Redistribution (AID 450;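 active = compounds whose dose series gives a full or clear partial fitted curve of increased nuclear translocation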; note: potency is the fitted concentration of half-maximal effect); conditions: U2OS GR-GFP nuclear translocation, laser cytometry, 2 h
[16] = target: Glucocorticoid receptor (Homo sapiens) (UniProt P04150); assay: GR-EFC Redistribution (AID 451; calls by dose curve; note: potency is the fitted concentration of half-maximal effect); conditions: CHO-K1 GR-EFC translocation, beta-gal luminescence, 2 h
How it was run: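 CHO-K1 cells expressing nuclear EA and GR-ED fragments of b-gal; compounds titrated up to 46 uM final, 2 h at 37 C. GR nuclear translocation read as complemented b-gal luminescence after 1 h RT detection.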

Sequence of Peroxisome proliferator-activated receptor alpha (Homo sapiens) (Q07869 whole entry, looked up, the tested form may be a part): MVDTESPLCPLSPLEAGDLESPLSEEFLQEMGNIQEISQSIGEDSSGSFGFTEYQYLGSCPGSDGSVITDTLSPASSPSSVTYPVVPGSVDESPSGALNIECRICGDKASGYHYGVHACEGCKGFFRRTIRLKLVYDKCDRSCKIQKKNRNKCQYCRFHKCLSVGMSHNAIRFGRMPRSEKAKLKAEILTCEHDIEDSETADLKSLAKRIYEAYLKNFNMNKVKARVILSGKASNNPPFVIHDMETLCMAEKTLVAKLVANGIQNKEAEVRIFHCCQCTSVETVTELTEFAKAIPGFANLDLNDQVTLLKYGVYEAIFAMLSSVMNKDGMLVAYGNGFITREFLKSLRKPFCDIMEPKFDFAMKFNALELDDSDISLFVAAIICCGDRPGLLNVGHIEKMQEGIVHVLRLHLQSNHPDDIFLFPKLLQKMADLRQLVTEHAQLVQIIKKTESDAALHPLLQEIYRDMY
Sequence of Glucocorticoid receptor (Homo sapiens) (P04150 whole entry, looked up, the tested form may be a part): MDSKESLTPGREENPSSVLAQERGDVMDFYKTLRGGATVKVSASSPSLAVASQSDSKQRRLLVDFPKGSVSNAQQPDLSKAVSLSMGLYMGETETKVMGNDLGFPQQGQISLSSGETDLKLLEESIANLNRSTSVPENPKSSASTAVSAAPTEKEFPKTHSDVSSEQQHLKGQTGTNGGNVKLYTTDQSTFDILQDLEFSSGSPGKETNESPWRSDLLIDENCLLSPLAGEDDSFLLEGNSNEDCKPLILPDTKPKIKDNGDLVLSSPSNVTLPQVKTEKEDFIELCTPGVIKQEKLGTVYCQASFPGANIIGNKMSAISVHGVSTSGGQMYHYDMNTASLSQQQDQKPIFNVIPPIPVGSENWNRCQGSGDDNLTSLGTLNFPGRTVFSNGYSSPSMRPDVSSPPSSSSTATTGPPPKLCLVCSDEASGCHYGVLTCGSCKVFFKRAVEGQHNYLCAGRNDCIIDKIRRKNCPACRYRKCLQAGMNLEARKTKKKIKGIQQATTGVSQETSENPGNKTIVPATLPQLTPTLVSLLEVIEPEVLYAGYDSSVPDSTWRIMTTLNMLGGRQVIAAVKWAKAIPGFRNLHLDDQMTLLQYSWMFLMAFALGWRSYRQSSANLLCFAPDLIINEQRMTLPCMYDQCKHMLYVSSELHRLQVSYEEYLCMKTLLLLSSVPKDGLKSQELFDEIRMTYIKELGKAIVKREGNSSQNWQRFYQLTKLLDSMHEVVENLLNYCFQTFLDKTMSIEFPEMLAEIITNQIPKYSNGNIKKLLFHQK

O=[N+]([O-])c1cccc(I)c1
inactive: Potency [1] | Potency [2] | Potency [3] | Potency [4] | outcome [5] | outcome [6] | caspase-3 activation [7] -1.61% | outcome [8] | Potency [9] | max response [10] -0.601% | max response [11] 2.94% | Potency [12]

CCCCC(CC)COP(=O)(OCC(CC)CCCC)OCC(CC)CCCC (stereo not drawn)
inactive: Potency [13] | Potency [1] | Potency [2] | Potency [3] | Potency [4] | outcome [5] | outcome [6] | caspase-3 activation [7] 2.89% | outcome [8] | Potency [9] | max response [10] -6.02% | max response [11] -10.8% | Potency [12]

Nc1ccc(N)c(Cl)c1
inactive: Potency [13] | Potency [1] | Potency [2] | Potency [3] | Potency [4] | outcome [5] | outcome [6] | caspase-3 activation [7] 4.53% | outcome [8] | Potency [9] | max response [10] 0.817% | max response [11] 24% | Potency [12]

CC(C)(C)C1CCC2(CC1)CCN(CCCN1CCOCC1)CC2
inactive: activity, negative = inhibition [14] -3.69% | Potency [15] > 46 µM | Potency [16] > 9.22 µM | Potency [13]

Nc1cnn([C@@H]2O[C@H](CO)[C@@H](O)[C@H]2O)c(=O)n1
inactive: Potency [13] | Potency [1] | Potency [2] | Potency [3] | Potency [4] | outcome [5] | outcome [6] | caspase-3 activation [7] -2.69% | outcome [8] | Potency [9] | max response [10] -1.23% | max response [11] 20.2% | Potency [12]

CCCCOC(=O)COc1ccc(Cl)cc1Cl
inactive: Potency [1] | Potency [2] | Potency [3] | Potency [4] | outcome [5] | outcome [6] | caspase-3 activation [7] -0.377% | outcome [8] | Potency [9] | max response [10] 7.72% and -1.16% | max response [11] -6.14% and -13.6% | Potency [12]

O=C=Nc1ccc(Cl)c(Cl)c1
inactive: Potency [1] | Potency [2] | Potency [3] | Potency [4] | outcome [5] | outcome [6] | caspase-3 activation [7] 9.15% | outcome [8] | Potency [9] | max response [10] 21.6% | max response [11] -6.45% | Potency [12]

Nc1cc([N+](=O)[O-])ccc1O
inactive: Potency [13] | Potency [1] | Potency [2] | Potency [3] | Potency [4] | outcome [5] | outcome [6] | caspase-3 activation [7] -0.467% | outcome [8] | Potency [9] | max response [10] -13.4% and -8.79% | max response [11] -7.79% and -12.9% | Potency [12]

O=C(O)c1ccc([N+](=O)[O-])cc1
inactive: Potency [13] | Potency [1] | Potency [2] | Potency [3] | Potency [4] | outcome [5] | outcome [6] | caspase-3 activation [7] 10.3% | outcome [8] | Potency [9] | max response [10] -2.26% and 0.632% | max response [11] -7.35% and -20.8% | Potency [12]

C/C=C/C=C/C=O
inactive: Potency [13] | Potency [1] | Potency [2] | Potency [3] | Potency [4] | outcome [5] | outcome [6] | caspase-3 activation [7] 29% | outcome [8] | Potency [9] | max response [10] -0.84% | max response [11] -19.3% | Potency [12]
